Our source for the growth values is PubChem BioAssay (NCI).

Compounds without any hit were thinned out: in the full panel of roughly 83,000, 20% have a hit.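 Single-dose data. Exposure time 48 hours. Values below 10 considered active.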 Unmarked numbers belong to inactive results. Activity calls are given as the source filed them.

Some test systems named below: NCI-H23 lung; NCI-H226 lung; HOP-62 NSCLC; NCI-H460 lung; HOP-92 NSCLC; NCI-H522 lung; A549/ATCC NSCLC; 786-0 renal; COLO 205 colon; DU-145 prostate; K-562 leukemia; MALME-3M melanoma; MDA-MB-231 breast; RXF 393 renal; SF-268 CNS; SF-295 CNS; SF-539 CNS; UACC-257 melanoma; M14 melanoma.
Holding throughout (experiment): NCI-60 one-dose screen, 48 h (100 = growth as untreated, 0 = no growth, -100 = all killed)
Settings in all cases: 10 µM unless noted

For `C=C1C(=O)O[C@H]2[C@H]1CC/C(COC(=O)NCc1c[nH]c3ccc(Br)cc13)=C\CC[C@@]1(C)O[C@@H]21`, the growth in the experiment on NCI-H23 lung is 29.4%; in the experiment on NCI-H226 lung, 4.62% (active); in the experiment with HOP-62 NSCLC, 58.5%; with NCI-H460 lung, 24.1%; in the experiment on HOP-92 NSCLC, -46.3% (active); in the experiment on NCI-H522 lung, -89.9% (active). Besides, the growth with A549/ATCC NSCLC was 49.1%; in the experiment with 786-0 renal, -47.7% (active); in the experiment on COLO 205 colon, -78.2% (active); with DU-145 prostate, -88.6% (active); in the experiment on K-562 leukemia, 0.98% (active); in the experiment with MALME-3M melanoma, -45.4% (active). Moreover, the growth was -52.7% (active) in the experiment on MDA-MB-231 breast; -87.7% (active) in the experiment on RXF 393 renal; 3.85% (active) with SF-268 CNS; 60.9% with SF-295 CNS; -36.9% (active) in the experiment on SF-539 CNS; -39.6% (active) in the experiment with UACC-257 melanoma. Further, the growth with M14 melanoma was -40.8% (active).
Take `COc1ccc(OC)c(CCn2cncc2-c2c[nH]c3ccccc23)c1`: the growth with NCI-H23 lung is 55.6%; in the experiment on NCI-H226 lung it was 68.3%; with HOP-62 NSCLC, 74.3%; with NCI-H460 lung, 92%; in the experiment with HOP-92 NSCLC, 46.7%; in the experiment on NCI-H522 lung it was 71%. For the same compound, the growth with A549/ATCC NSCLC is 90.8%; with COLO 205 colon it was 90.1%; in the experiment with DU-145 prostate, 88.4%; in the experiment with K-562 leukemia, 42.4%; with MALME-3M melanoma, 74.5%; in the experiment with MDA-MB-231 breast, 72.2%. Moreover, the growth in the experiment on RXF 393 renal is 74.4%; in the experiment on SF-268 CNS, 71.1%; with SF-295 CNS, 71.6%; in the experiment with SF-539 CNS, 88.5%; in the experiment on UACC-257 melanoma, 80.8%; with M14 melanoma, 73.3%.
Take `COc1ccc(C(=O)c2cc(C)c(OC)c(C)c2)c(OC)c1OC(=O)C(Cl)Cl`: the growth is 29.2% in the experiment with NCI-H23 lung; 6.91% (active) in the experiment with NCI-H226 lung; 17.4% in the experiment with HOP-62 NSCLC; 2.25% (active) in the experiment on NCI-H460 lung; 21.7% with HOP-92 NSCLC; -10.8% (active) in the experiment on NCI-H522 lung. Further, the growth is 13.1% in the experiment on 786-0 renal; 73.5% with COLO 205 colon; 4.39% (active) in the experiment with DU-145 prostate; 8.43% (active) in the experiment on K-562 leukemia; 58.9% with MALME-3M melanoma; 18.8% with MDA-MB-231 breast. Besides, the growth was 38.7% in the experiment with RXF 393 renal; 25% with SF-268 CNS; 14.5% in the experiment on SF-295 CNS; -16% (active) in the experiment with SF-539 CNS; 48.1% in the experiment with UACC-257 melanoma; -9.89% (active) with M14 melanoma.
Consider `CCCCCN1C=C/C(=C\C(=O)N2CCCc3ccccc32)c2ccccc21`, for which the growth in the experiment on NCI-H23 lung was 57.5%; with NCI-H226 lung, 79.3%; with HOP-62 NSCLC, 107%; with NCI-H460 lung, 91.9%; in the experiment with HOP-92 NSCLC, 73.5%; in the experiment on NCI-H522 lung it was 68.5%. Besides, the growth was 89.4% with A549/ATCC NSCLC; 95.6% in the experiment with 786-0 renal; 96.8% with COLO 205 colon; 94.1% with DU-145 prostate; 54.1% in the experiment with K-562 leukemia; 86% with MALME-3M melanoma. Further, the growth in the experiment on MDA-MB-231 breast was 97%; in the experiment on RXF 393 renal it was 99.5%; with SF-268 CNS, 87.2%; with SF-295 CNS it was 85.7%; in the experiment with SF-539 CNS, 97.2%; in the experiment on UACC-257 melanoma, 89.8%. Also, in the experiment on M14 melanoma, the growth is 100%.
With `N#CC(C#N)=Cc1cc2ccccc2nc1Oc1ccc(C(F)(F)F)cc1`, the growth was 81.8% in the experiment on NCI-H23 lung; 77.1% in the experiment with NCI-H226 lung; 93.7% with HOP-62 NSCLC; 97.4% in the experiment with NCI-H460 lung; 48.7% in the experiment with HOP-92 NSCLC; 91.8% in the experiment on NCI-H522 lung. Further, the growth in the experiment with A549/ATCC NSCLC is 99.5%; in the experiment with 786-0 renal it was 98.8%; in the experiment on COLO 205 colon it was 101%; in the experiment with DU-145 prostate it was 99.1%; with K-562 leukemia, 64.5%; in the experiment on MALME-3M melanoma it was 98.8%. The growth with MDA-MB-231 breast is 84.5%; in the experiment with RXF 393 renal, 92.3%; with SF-268 CNS it was 84.4%; in the experiment with SF-295 CNS, 92.2%; with SF-539 CNS, 96.9%; with UACC-257 melanoma, 106%. The growth in the experiment on M14 melanoma is 92.8%.
Turning to `COc1cc(NC(C)CCCNC(=O)CCC(=O)NCCCNCCCCCCCCCCNCCCNC(=O)CCC(=O)NCCCC(C)Nc2cc(OC)cc3cccnc23)c2ncccc2c1` (configuration not stated), the growth in the experiment on NCI-H23 lung was 63.4% [8 µM]; with NCI-H226 lung it was 58.6% [8 µM]; in the experiment with HOP-62 NSCLC, 101% [8 µM]; in the experiment on NCI-H460 lung, 81% [8 µM]; in the experiment on HOP-92 NSCLC, 59% [8 µM]; in the experiment with NCI-H522 lung, 57.1% [8 µM]. Moreover, the growth with A549/ATCC NSCLC was 63.7% [8 µM]; in the experiment on 786-0 renal, 92.5% [8 µM]; with COLO 205 colon, 26.7% [8 µM]; in the experiment on DU-145 prostate, 71.8% [8 µM]; in the experiment with K-562 leukemia, 51.2% [8 µM]; with MALME-3M melanoma, 38.9% [8 µM]. Besides, the growth is 34.6% [8 µM] with MDA-MB-231 breast; 88.1% [8 µM] in the experiment on RXF 393 renal; 66% [8 µM] in the experiment with SF-268 CNS; 97% [8 µM] in the experiment with SF-295 CNS; 75.7% [8 µM] in the experiment with SF-539 CNS; 47.1% [8 µM] in the experiment with UACC-257 melanoma. Further, the growth in the experiment with M14 melanoma was 87% [8 µM].
